Unmarked numbers belong to inactive results. Results filed as inconclusive are left out. Calls of active or inactive are those of the source. Unless noted, calls follow the shape of the dose curve; as a rule, active = well fitted curve in the direction sought with a large enough effect; inconclusive = small, poorly fitted or top-dose-only effect, or another doubt; inactive = no such curve, though single readings can be large; an effect the other way counts as inactive or inconclusive.
Experiments:
[1] = target: Lysosomal acid glucosylceramidase (Homo sapiens) (UniProt P04062); assay: Glucocerebrosidase-p2 (AID 348; in the data active = potency below about 10 µM; also: potency is read from the fitted curve at half-maximal effect); details: purified GBA, blue fluorogenic substrate, 40 min
Method in brief: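 Normal human glucocerebrosidase (0.2 nM) with blue fluorogenic substrate (80 uM final) in citrate/phosphate pH 5.9 with 10mM sodium taurocholate, 0.01% tween-20; 40 min RT, NaOH/glycine stop; fluorescence Ex 365/Em 440; AC50 from a titration from 0.6 nM upwards.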

[2] = target: Glucocorticoid receptor (Homo sapiens) (UniProt P04150); assay: GR-GFP Redistribution (AID 450;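 active = compounds whose dose series gives a full or clear partial fitted curve of increased nuclear translocation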; also: potency is read from the fitted curve at half-maximal effect); details: U2OS GR-GFP nuclear translocation, laser cytometry, 2 h
[3] = target: Glucocorticoid receptor (Homo sapiens) (UniProt P04150); assay: GR-EFC Redistribution (AID 451; calls by dose curve; also: potency is read from the fitted curve at half-maximal effect); details: CHO-K1 GR-EFC translocation, beta-gal luminescence, 2 h
Method in brief: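 CHO-K1 cells expressing nuclear EA and GR-ED fragments of b-gal; compounds titrated up to 46 uM final, 2 h at 37 C. GR nuclear translocation read as complemented b-gal luminescence after 1 h RT detection.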

[4] = target: Mitogen-activated protein kinase 10 (Mus musculus) (UniProt Q61831); assay: JNK3 AlphaScreen Assay (AID 530; active = well fitted curve in either direction with a large enough effect, not every such curve was filed as active;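 also: kinase came from lysate of stimulated human HepG2 cells; signal reports phosphorylation of biotinylated GST-cJun 1-79 at Ser73 with 10 µM ATP; % is scaled to controls: 0 for no effect and ±100 for the full control effect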); details: JNK3 lysate, c-Jun phosphorylation; series mostly up to 57.1 µM
Method in brief: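 Activity was read by AlphaScreen after JNK3-containing HepG2 lysate (cytokine pre-activated) phosphorylated biotinylated GST-cJun with 10 uM ATP at room temperature. Phospho-Ser73 cJun antibody with Protein-A acceptor beads provided detection.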

[5] = target: 3',5'-cyclic-AMP phosphodiesterase 4B (Homo sapiens) (UniProt Q07343); assay: qHTS Assay for Inhibitors of PDE-IV (AID 607; active = well fitted activation curve with a large enough effect in the main read-out, with a control signal flat, not every such curve was filed as active; also: % of control where 0% means no effect); details: HEK293 ACTOne CNG channel cells, membrane potential fluorescence; series mostly up to 22.9 µM
Method in brief: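 Live HEK293 cells with a modified cyclic nucleotide-gated (CNG) channel report intracellular cAMP via membrane-potential dye fluorescence (ex 535/em 590 nm). Endogenous PDE-IV was targeted. Compounds were tested at up to 22.9 uM final; RO 20-1724 100 uM served as control.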

[6] = target: Dual specificity protein kinase CLK4 (Homo sapiens) (UniProt Q9HAZ1); assay: qHTS Assay for Inhibitors of CDC-like Kinase 4 (Kinase-Glo Assay) (AID 1770); details: recombinant Clk4, Kinase-Glo ATP depletion luminescence; series mostly up to 66.7 µM; also: nearly all actives have a fitted effect of over 65% in size; also: potency is read from the fitted curve at half-maximal effect
Method in brief: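 Clk4 25 nM, RS peptide 100 uM, ATP 1 uM, pH 7.5 Tris, 10 mM MgCl2, 2.5 mM DTT; 4.5 h RT; ATP depletion read by Kinase-Glo luminescence.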

[7] = target: Dual specificity protein kinase CLK4 (Homo sapiens) (UniProt Q9HAZ1); assay: qHTS Assay for Inhibitors of CDC-like Kinase 4 (ADP-Glo Assay) (AID 1771); details: recombinant CLK4, ADP-Glo luminescence; series mostly up to 80 µM; also: nearly all actives have a fitted effect of over 70% in size; also: potency is read from the fitted curve at half-maximal effect
Method in brief: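 ADP production was read by ADP-Glo luminescence after residual ATP depletion, following 1 h room-temperature reaction of 25 nM Clk4, 1 uM ATP and 100 uM RS peptide with MgCl2, EGTA, DTT and Triton X-100.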

[8] = target: Dual specificity protein kinase CLK4 (Homo sapiens) (UniProt Q9HAZ1); assay: qHTS Assay for Inhibitors of CDC-like Kinase 4 (ADP-FP Assay) (AID 1795); details: Transcreener ADP fluorescence polarization; series mostly up to 50 µM; also: nearly all actives have a fitted effect of over 60% in size; also: potency is read from the fitted curve at half-maximal effect
Method in brief: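 Kinase activity was followed as ADP output, converted from fluorescence polarization with a calibration curve. Reactions ran one hour at low ATP (1 uM) with RS peptide substrate.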

[9] = target: Ubiquitin carboxyl-terminal hydrolase 1 (Homo sapiens) (UniProt O94782); assay: Inhibitors of USP1/UAF1: Pilot qHTS (AID 504865); details: purified USP1/UAF1, Ub-rhodamine cleavage fluorescence; series mostly up to 54.9 µM; also: nearly all actives have a fitted effect of over 35% in size; also: potency is read from the fitted curve at half-maximal effect
Method in brief: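 Enzyme-free wells gave the negative control, while test wells held 1nM USP1/UAF1 preincubated with compound for 15 min at room temperature. Ub-Rho at 150nM final started the reaction, and fluorescence at 480/540 nm was recorded kinetically.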

[10] = Primary qHTS for small molecule stabilizers of the endoplasmic reticulum resident proteome: Secreted ER Calcium Modulated Protein (SERCaMP) assay (AID 1508630); details: SH-SY5Y GLuc-SERCaMP (Gaussia luciferase released on ER calcium loss) secretion, thapsigargin, luminescence; series mostly up to 38.4 µM; also: % is scaled to controls: 0 for no effect and ±100 for the full control effect
Method in brief: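 The SH-SY5Y reporter protocol was run at 3 concentrations up to 38.3 uM (primary) or 11 concentrations (follow-up): 16 h compound, 100 nM thapsigargin for 4 h, then extracellular luciferase luminescence.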

[11] = NFAT Signaling Pathway (AID 444; active = well fitted curve in either direction with a large enough effect, not every such curve was filed as active;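 also: carbachol stimulus at about its EC50 of 1 µM final; % is scaled to controls: 0 for no effect and ±100 for the full control effect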); details: Jurkat NFAT-bla M1, carbachol, beta-lactamase ratio, 5 h; at 7.69 µM (top of the series) unless noted
Method in brief: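 Jurkat cells with NFAT-driven β-lactamase reporter and co-expressed M1 receptor, stimulated with carbachol (final 1 uM, ~EC50), compound titration, 5 h at 37 °C. CCF4 loaded 1 h at RT; 460/530 nm ratio gave %activity and AC50.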

[12] = qHTS Assay for Identification of Small Molecule Agonists for Hypoxia Response Element Signaling Pathway (AID 914; active = well fitted activation curve with a large enough effect in the signal ratio, with a control signal flat, not every such curve was filed as active; the % refers to the signal ratio; also: potency is read from the fitted curve at half-maximal effect); details: ME-180 HRE-bla reporter, beta-lactamase ratio, CoCl2, 17 h; activation: hits give high values
Method in brief: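 HRE-bla ME-180 assay for agonist-like enhancement of an EC50 CoCl2 stimulus: 17 h at 37 degrees Celsius, CCF4 for 2.5 h, ratiometric 460/530 nm signal converted to %Activity and fitted to AC50.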

[13] = AP1 Signaling Pathway (AID 357; active = well fitted curve in either direction with a large enough effect, not every such curve was filed as active;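 also: ME-180 reporter cells stimulated with EGF at its EC50 level; % is scaled to controls: 0 for no effect and ±100 for the full control effect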); details: ME-180 AP-1-bla reporter, EGF-induced, beta-lactamase ratio, 5 h; at 7.69 µM (top of the series) unless noted
Method in brief: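 Read-out was the 460nm/530nm emission ratio (excitation 405nm) after CCF4 loading for 2.5 hours at room temperature. Cells carried an AP-1-driven beta-lactamase reporter, were stimulated with EC50 EGF plus compound for 5 hours, and AC50 values came from titrations.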

[14] = Stat Signaling Pathway (AID 446; active = well fitted curve in either direction with a large enough effect, not every such curve was filed as active); details: ME-180 (cervical carcinoma) SIE beta-lactamase reporter, IL-6 stimulated, 5 h; at 7.69 µM (top of the series) unless noted
Method in brief: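 Overnight-plated ME-180 cells bearing a STAT Inducible Element beta-lactamase reporter; 5 h co-exposure to compound and 40 pM IL-6; values normalized to 300 pM IL-6 and 125 nM JAK inhibitor controls.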

[15] = target: Cytochrome P450 1A2 (Homo sapiens) (UniProt P05177); assay: p450-cyp1a2 (AID 410; calls by dose curve; also: potency is read from the fitted curve at half-maximal effect); details: recombinant CYP1A2, luciferin-ME demethylation, luminescence; series mostly up to 57 µM
Method in brief: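 Luminescent demethylation readout: Luciferin-ME (100uM, equal to Km) turned over by 20nM CYP1A2 for 60 min at room temperature after NADPH regeneration addition, following 10 min compound preincubation. Normalization used 57 uM furafylline as full inhibition.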

[16] = target: Cytochrome P450 3A4 (Homo sapiens) (UniProt P08684); assay: qHTS Assay for Activators of Cytochrome P450 3A4 (AID 885); details: recombinant CYP3A4, Luciferin-PPXE luminescence, 60 min; series mostly up to 57.1 µM; also: nearly all actives have a fitted effect of over 65% in size
Method in brief: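 Using 20nM recombinant human CYP3A4 in potassium phosphate (200mM), substrate Luciferin-PPXE at 25uM, luminescent luciferin detection followed a 60-min RT NADPH reaction; data scaled to 57 uM ketoconazole.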

[17] = target: Cytochrome P450 2C19 (Homo sapiens) (UniProt P33261); assay: qHTS Assay for Inhibitors and Substrates of Cytochrome P450 2C19 (AID 899); details: recombinant CYP2C19, luciferin-H EGE luminescence; series mostly up to 57.1 µM; also: potency is read from the fitted curve at half-maximal effect; nearly all actives have a fitted effect of over 60% in size
Method in brief: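 Signal comes from luciferase acting on luciferin released by CYP2C19-mediated hydroxylation of Luciferin-H EGE, 10uM (KM). Assay mix: 5nM enzyme, 50mM KPO4; 60 min at 37C with NADPH regeneration. Data normalized against 57uM ketoconazole.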

[18] = target: Cytochrome P450 3A4 (Homo sapiens) (UniProt P08684); assay: qHTS Assay for Inhibitors and Substrates of Cytochrome P450 3A4 (AID 884); details: recombinant CYP3A4, Luciferin-PPXE luminescence; series mostly up to 57.1 µM; also: potency is read from the fitted curve at half-maximal effect; nearly all actives have a fitted effect of over 50% in size
Method in brief: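 Luminescent readout of luciferin produced by CYP3A4 (20 nM) dealkylation of Luciferin-PPXE, 25 uM (its KM). NADPH-driven reaction ran 60 min at RT after 10 min compound preincubation; data scaled to 57 uM ketoconazole as 100% inhibition.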

[19] = target: Cytochrome P450 2D6 (Homo sapiens) (UniProt P10635); assay: qHTS Assay for Inhibitors and Substrates of Cytochrome P450 2D6 (AID 891); details: recombinant CYP2D6, luciferin-ME EGE luminescence; series mostly up to 57.1 µM; also: potency is read from the fitted curve at half-maximal effect; nearly all actives have a fitted effect of over 60% in size
Method in brief: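 Luminescent read-out of luciferin formed by 5 nM human CYP2D6 demethylating 30 uM Luciferin-ME EGE (Km level) over 60 min at room temperature after NADPH regeneration addition. Data normalized to full inhibition by 1.43 uM quinidine.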

[20] = target: Cytochrome P450 2C9 (Homo sapiens) (UniProt P11712); assay: qHTS Assay for Inhibitors and Substrates of Cytochrome P450 2C9 (AID 883); details: recombinant CYP2C9, luciferin-H luminescence, 60 min; series mostly up to 57.1 µM; also: % is scaled to controls: 0 for no effect and ±100 for the full control effect; nearly all actives have a fitted effect of over 60% in size
Method in brief: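 Signal: luciferase luminescence reporting luciferin produced by CYP2C9. Conditions: 10nM enzyme, Luciferin-H 100uM at KM, 25mM KPO4, 37C, 60 min NADPH-driven reaction. Reference: 57uM sulphaphenazole as 100% inhibition.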

Chain of Ubiquitin carboxyl-terminal hydrolase 1 (Homo sapiens) (O94782 whole entry, looked up): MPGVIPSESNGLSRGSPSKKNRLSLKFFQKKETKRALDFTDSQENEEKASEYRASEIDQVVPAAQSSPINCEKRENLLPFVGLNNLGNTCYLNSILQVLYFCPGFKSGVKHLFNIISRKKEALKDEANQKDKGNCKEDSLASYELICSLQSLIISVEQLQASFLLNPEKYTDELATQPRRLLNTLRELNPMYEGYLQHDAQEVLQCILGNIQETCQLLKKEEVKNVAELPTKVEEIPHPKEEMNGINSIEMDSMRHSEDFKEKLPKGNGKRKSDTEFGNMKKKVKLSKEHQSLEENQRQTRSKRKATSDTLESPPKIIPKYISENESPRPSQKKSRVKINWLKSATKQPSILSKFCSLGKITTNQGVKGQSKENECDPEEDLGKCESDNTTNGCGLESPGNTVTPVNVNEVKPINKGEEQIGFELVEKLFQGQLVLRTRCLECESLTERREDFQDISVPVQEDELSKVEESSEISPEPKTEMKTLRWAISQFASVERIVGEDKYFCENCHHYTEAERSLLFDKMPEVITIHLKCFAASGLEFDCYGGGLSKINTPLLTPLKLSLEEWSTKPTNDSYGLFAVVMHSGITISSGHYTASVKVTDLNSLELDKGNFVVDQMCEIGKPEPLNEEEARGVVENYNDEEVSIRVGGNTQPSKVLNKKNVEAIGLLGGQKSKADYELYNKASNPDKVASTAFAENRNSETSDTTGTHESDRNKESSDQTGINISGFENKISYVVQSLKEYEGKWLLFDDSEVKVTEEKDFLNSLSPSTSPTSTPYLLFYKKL
Chain of Dual specificity protein kinase CLK4 (Homo sapiens) (Q9HAZ1 whole entry, looked up): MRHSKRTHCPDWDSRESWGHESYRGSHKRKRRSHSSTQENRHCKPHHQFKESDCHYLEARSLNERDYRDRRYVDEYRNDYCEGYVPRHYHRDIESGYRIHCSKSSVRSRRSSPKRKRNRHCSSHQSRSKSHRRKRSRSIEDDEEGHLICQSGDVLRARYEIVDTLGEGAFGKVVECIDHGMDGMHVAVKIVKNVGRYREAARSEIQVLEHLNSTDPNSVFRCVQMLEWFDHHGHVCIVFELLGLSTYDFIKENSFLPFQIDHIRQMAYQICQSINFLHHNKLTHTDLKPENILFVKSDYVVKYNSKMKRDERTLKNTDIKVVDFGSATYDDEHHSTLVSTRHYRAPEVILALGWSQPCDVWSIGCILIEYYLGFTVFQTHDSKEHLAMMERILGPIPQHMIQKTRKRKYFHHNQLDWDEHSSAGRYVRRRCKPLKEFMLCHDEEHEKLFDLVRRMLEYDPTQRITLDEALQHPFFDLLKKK
Chain of Lysosomal acid glucosylceramidase (Homo sapiens) (P04062 whole entry, looked up): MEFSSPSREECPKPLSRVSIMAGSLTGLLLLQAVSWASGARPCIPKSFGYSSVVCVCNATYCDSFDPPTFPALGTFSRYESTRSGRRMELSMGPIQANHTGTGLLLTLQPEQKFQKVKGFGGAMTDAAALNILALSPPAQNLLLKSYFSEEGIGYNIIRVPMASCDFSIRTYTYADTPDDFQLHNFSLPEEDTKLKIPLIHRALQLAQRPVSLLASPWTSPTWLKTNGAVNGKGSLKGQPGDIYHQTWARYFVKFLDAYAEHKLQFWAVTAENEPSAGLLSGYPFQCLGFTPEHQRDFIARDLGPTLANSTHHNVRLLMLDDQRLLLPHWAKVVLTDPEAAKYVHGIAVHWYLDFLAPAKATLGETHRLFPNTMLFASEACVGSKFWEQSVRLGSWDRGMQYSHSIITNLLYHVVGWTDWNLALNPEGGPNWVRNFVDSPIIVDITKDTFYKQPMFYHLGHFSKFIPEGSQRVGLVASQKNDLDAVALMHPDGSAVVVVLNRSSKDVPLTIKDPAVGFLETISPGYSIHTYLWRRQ
Chain of Cytochrome P450 3A4 (Homo sapiens) (P08684 whole entry, looked up): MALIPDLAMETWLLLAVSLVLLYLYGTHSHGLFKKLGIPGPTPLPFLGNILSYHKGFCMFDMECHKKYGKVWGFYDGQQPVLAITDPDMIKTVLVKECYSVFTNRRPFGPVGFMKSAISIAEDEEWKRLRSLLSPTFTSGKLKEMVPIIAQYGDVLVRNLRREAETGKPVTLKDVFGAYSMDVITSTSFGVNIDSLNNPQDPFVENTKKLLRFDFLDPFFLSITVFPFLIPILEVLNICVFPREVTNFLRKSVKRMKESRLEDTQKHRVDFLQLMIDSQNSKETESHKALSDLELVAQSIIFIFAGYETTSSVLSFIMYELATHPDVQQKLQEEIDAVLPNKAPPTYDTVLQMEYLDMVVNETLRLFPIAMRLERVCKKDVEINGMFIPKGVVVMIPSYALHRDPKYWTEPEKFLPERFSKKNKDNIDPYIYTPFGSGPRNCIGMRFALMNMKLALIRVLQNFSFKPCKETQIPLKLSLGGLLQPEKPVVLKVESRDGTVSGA
Chain of Cytochrome P450 1A2 (Homo sapiens) (P05177 whole entry, looked up): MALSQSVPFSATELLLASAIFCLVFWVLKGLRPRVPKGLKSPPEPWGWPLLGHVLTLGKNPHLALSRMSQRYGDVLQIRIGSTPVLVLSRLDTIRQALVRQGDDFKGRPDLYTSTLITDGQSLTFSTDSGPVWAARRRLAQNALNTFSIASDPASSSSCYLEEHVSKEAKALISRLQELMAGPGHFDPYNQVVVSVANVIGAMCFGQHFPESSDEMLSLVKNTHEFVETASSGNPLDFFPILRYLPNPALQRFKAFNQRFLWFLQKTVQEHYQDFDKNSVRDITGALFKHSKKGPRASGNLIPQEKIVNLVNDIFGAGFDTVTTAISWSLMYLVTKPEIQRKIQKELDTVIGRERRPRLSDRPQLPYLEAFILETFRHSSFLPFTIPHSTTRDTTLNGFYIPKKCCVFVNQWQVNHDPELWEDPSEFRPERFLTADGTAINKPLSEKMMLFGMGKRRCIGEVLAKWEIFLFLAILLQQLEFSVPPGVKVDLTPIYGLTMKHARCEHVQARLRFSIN
Chain of Glucocorticoid receptor (Homo sapiens) (P04150 whole entry, looked up, the tested form may be a part): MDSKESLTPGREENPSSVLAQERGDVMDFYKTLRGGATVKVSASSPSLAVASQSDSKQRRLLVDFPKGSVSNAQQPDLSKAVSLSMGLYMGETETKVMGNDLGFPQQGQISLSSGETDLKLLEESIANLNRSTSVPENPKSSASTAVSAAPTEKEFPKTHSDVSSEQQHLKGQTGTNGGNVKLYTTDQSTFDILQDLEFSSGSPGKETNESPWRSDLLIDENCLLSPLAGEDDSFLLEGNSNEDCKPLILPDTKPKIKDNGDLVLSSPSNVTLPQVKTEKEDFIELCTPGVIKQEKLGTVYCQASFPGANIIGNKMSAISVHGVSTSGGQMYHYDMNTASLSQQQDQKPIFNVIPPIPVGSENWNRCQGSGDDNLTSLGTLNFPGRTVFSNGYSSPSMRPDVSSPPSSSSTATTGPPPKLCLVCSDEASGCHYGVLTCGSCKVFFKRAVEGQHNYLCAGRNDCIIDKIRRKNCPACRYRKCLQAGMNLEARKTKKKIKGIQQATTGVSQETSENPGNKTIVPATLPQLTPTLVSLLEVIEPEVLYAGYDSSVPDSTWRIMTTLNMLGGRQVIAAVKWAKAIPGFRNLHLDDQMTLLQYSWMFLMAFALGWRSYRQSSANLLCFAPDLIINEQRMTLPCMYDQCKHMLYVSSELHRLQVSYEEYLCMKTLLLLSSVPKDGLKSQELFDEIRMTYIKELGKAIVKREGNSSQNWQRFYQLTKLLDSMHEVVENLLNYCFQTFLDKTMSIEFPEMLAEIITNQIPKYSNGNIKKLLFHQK
Chain of 3',5'-cyclic-AMP phosphodiesterase 4B (Homo sapiens) (Q07343 whole entry, looked up): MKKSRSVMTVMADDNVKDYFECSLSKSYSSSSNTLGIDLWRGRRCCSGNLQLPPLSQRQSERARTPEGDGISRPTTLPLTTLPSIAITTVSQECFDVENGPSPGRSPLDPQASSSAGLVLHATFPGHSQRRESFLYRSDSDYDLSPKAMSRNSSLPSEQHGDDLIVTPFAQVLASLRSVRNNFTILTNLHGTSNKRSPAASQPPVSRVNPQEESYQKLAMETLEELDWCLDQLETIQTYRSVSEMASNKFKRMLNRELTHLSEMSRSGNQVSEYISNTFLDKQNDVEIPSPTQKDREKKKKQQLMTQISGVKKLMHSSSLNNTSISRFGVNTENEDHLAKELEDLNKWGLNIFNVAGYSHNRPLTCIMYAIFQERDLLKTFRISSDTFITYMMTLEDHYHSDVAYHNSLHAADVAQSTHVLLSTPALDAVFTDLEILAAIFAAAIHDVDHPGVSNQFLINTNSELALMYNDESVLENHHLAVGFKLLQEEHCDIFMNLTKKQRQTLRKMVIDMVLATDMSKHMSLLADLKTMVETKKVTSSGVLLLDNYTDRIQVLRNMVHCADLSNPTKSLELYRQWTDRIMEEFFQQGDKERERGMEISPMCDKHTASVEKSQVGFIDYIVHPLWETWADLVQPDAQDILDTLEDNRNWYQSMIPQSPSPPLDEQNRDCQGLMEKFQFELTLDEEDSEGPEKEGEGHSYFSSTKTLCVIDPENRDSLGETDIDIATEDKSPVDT
Chain of Cytochrome P450 2C19 (Homo sapiens) (P33261 whole entry, looked up): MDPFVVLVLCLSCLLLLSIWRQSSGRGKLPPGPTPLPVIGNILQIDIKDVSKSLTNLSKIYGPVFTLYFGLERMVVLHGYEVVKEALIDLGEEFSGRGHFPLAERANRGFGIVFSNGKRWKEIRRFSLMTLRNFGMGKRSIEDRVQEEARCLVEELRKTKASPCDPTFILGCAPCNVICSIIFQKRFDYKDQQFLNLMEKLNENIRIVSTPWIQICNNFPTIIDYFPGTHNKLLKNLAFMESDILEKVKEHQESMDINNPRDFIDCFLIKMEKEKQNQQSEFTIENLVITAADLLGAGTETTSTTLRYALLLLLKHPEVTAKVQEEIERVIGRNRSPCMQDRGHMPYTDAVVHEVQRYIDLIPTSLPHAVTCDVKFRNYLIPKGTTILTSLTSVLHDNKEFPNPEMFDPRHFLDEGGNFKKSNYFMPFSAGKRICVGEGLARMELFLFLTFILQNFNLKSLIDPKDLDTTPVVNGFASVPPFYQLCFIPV

SMILES | Potency [1] | Potency [2] | Potency [3] | Potency [4] | Potency [5] | Potency [6] | Potency [7] | Potency [8] | Potency [9] | outcome [10] | activity change, negative = inhibition [11] | Potency [12] | activity change, negative = inhibition [13] | activity, negative = inhibition [14] | Potency [15] | Potency [16] | Potency [17] | Potency [18] | Potency [19] | activity change, negative = inhibition [20]
COc1cccc(Nc2ncc3ncc(=O)n(C[C@H]4CCCO4)c3n2)c1 | > 11.4 µM | > 9.22 µM | > 46 µM | inactive | inactive | 1.41 µM (active) | 1.58 µM (active) | 0.794 µM (active) | inactive | inactive | – | – | – | – | – | – | – | – | – | –
CN1CCN(c2ncc3nc(-c4cn(C)c5ccccc45)c(=O)n(Cc4cccs4)c3n2)CC1 | > 11.4 µM | > 9.22 µM | > 46 µM | – | inactive | inactive | inactive | inactive | inactive | inactive | 3.65% | 2.51 µM (active) | – | – | – | – | – | – | – | –
COc1cccc(Cn2c(=O)c(-c3cccc(C#N)c3)nc3cnc(N4CCOCC4)nc32)c1 | – | > 9.22 µM | > 46 µM | inactive | inactive | inactive | inactive | inactive | inactive | inactive | 0.194% | – | 0.3% | 18.9% | – | – | – | – | – | –
CCNc1ncc2nc(-c3ccc(OC)cc3)c(=O)n(Cc3cccs3)c2n1 | – | > 9.22 µM | > 46 µM | inactive | – | inactive | inactive | inactive | inactive | inactive | 2.94% | 3.16 µM (active) | – | – | 0.631 µM (active) | inactive | – | – | – | –
CN(C)c1ncc2nc(CCc3ccccc3)c(=O)n(C3CC3)c2n1 | – | > 9.22 µM | > 46 µM | inactive | – | inactive | inactive | inactive | inactive | inactive | – | – | 1.45% | -4.87% | 3.16 µM (active) | inactive | – | – | – | –
O=c1c(-c2cccs2)nc2cncnc2n1Cc1ccc(F)cc1 | – | > 9.22 µM | > 46 µM | – | inactive | inactive | inactive | inactive | inactive | inactive | -15.7% | – | -19.2% | -3.58% | 2.51 µM (active) | inactive | 7.94 µM (active) | – | – | –
Clc1ccccc1-c1nccc(NCc2ccccc2)n1 | – | > 46 µM | > 46 µM | inactive | – | inactive | inactive | inactive | 28.2 µM (active) | inactive | 10.7% | – | 12.5% | -6.25% | 3.16 µM (active) | – | – | – | – | –
COc1ccccc1CNc1ccnc(-c2ccc(N(C)C)cc2)n1 | – | > 46 µM | > 46 µM | inactive | inactive | inactive | inactive | inactive | inactive | inactive | -1.75% | – | -10.1% | -10.8% | 0.794 µM (active) | inactive | – | 7.94 µM (active) | 0.501 µM (active) | –
Cc1noc(C)c1-c1nccc(N(C)C)n1 | – | > 46 µM | > 46 µM | inactive | inactive | inactive | inactive | inactive | inactive | inactive | -4.83% | – | 2.07% | 15.8% | 0.631 µM (active) | inactive | – | – | – | –
COc1cccc(-c2cncnc2NCc2cccc(C)c2)c1 | > 11.4 µM | > 46 µM | > 46 µM | inactive | – | 31.6 µM (active) | 25.1 µM (active) | – | inactive | inactive | -0.339% | – | -11.8% | -10.4% | 2 µM (active) | inactive | 0.794 µM (active) | 0.398 µM (active) | – | –
CN(C)c1nc(-c2cccnc2)nc2ccccc12 | > 11.4 µM | > 46 µM | > 46 µM | inactive | inactive | 28.2 µM (active) | 25.1 µM (active) | – | inactive | inactive | -1.56% | – | 12.7% | -4.72% | 0.126 µM (active) | inactive | – | – | – | 81% [at 2.29 µM]
Cn1c(=O)c(-c2cc(F)cc(F)c2)nc2cnc(N3CCNCC3)nc21 | – | > 9.22 µM | > 46 µM | inactive | inactive | inactive | inactive | inactive | inactive | inactive | – | 3.16 µM (active) | – | – | – | inactive | – | – | – | –
COc1cccc(-c2cc(NCc3cnc(C)cn3)ncn2)c1 | > 11.4 µM | > 46 µM | > 46 µM | inactive | inactive | 17.8 µM (active) | 15.8 µM (active) | – | inactive | inactive | -0.299% | – | 12.1% | -1.25% | 5.01 µM (active) | inactive | – | – | – | –

— PubChem BioAssay (NCATS)
